# Experimental data published in PubChem BioAssay (EPA / NIEHS).
# Activity calls are given as the source filed them. Rule for the calls: active = hit-call score of the fitted dose curve at least 0.9, where 1 is the maximum; inactive = score below 0.9.
# Assay: CEETOX_H295R_CORTISOL: CeeTox H295R High-throughput Steroidogenesis Assay for Cortisol (AID 2283438);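 note: cortisol secreted into medium quantified by LC-MS/MS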
# Details: actives raise or lower the signal
# Experimental: CEETOX_H295R is a cell-based, multiplexed-readout assay that uses H295R, a human adrenal gland cell line, with measurements taken at 48 hours after chemical dosing in a 96-well plate.CEETOX_H295R_CORTISOL is one of 23 assay component(s) measured or calculated from the CEETOX_H295R assay. It is designed to make measurements of hormone induction, a form of inducible reporter, as detected with absorbance signals by HPLC-MS-MS technology.Data from the assay component CEETOX_H295R_CORTISOL was analyzed into 1 assay endpoint. This assay endpoint, CEETOX_H295R_CORTISOL, was analyzed with bidirectional fitting relative to DMSO as the negative control and baseline of activity. Using a type of inducible reporter, gain or loss-of-signal activity using HPLC-MS-MS was used to understand synthesis of Cortisol in H295R cell line at 48hr of chemical exposure. To generalize the intended target to other relatable targets, this assay endpoint is annotated to the steroid hormone intended target family, where the subfamily is glucocorticoids.
# Cell culture and media preparation procedures were conducted in accordance with OECD Test No. 456 guidelines, with minor modifications. H295R cells (ATCC CRL-2128) were expanded for 5 passages and frozen in batches in liquid nitrogen. Prior to the steroidogenesis assay, H295R cells were thawed and passed at least 4 times. The maximum passage was 10. Cells were maintained in a 1:1 mixture of DMEM/F12 supplemented with 5ml/L ITS+ Premix (BD Bioscience) and 12.5 ml/L Nu-Serum (BD Bioscience). After seeding cells into 96-well plates at 50-60% confluency, cells were allowed to adhere overnight. Prior to chemical testing, culture medium was replaced with 175 uL medium containing 10 uM forskolin to stimulate steroidogenesis for 48 hours. Following prestimulation, forskolin medium was replaced with medium containing test chemical solubilized in DMSO (ensuring a final concentration of 0.1% DMSO). Test chemicals were incubated for 48 hours, then the medium was removed and split into 2 vials containing approximately 75uL each, and stored at -80 C prior to hormone analysis. For steroid quantification, media samples were shipped to OpAns, LLC (Durham, NC) on dry ice, and samples were thawed to room temperature prior to liquid-liquid extraction. Steroid hormones were extracted from media samples using methyl tertbutyl ether (MTBE). An extra derivatization with dansyl chloride was included for estrogen (estrone and estradiol) detection only. Steroid hormones were separated by HPLC, eluted using a reverse phase C18 gradient with electrospray positive ionization, followed by quantification by tandem mass spectrometry (MS/MS). Data were acquired on a MassHunter Workstation Acquisition version B03.01 (Agilent Technologies, Inc.) and processed using MassHunter Quantitative Analysis for QQQ. Accuracy was determined for each hormone analyte from 3 standards to determine upper and lower limits of quantification (ULOQ and LLOQ, respectively) using a 7-point standard curve. Precision and accuracy of the extraction and quantification methods were calculated as the percent relative standard deviation (%RSD) of the spiked standards and percent spiked standard recovered, respectively. The goal was to achieve 100% accuracy (i.e., recover all spiked-in standard at quantification with minimal loss during run time) and good precision (i.e., have %RSD <15% to ensure reproducibility). Test medium was removed following chemical exposure, and cell viability was evaluated in the same wells by MTT. MTT procedures were as follows: after removal of test medium, 500 uL of 0.5 mg/ml of 3-[4,5-dimethylthiazol-2-y]2,5-diphenyltetrazoliumbromide solution was added to the cells. Following a 4-hour incubation at 37 C and 5% CO2 to allow formazan-crystal formation, the MTT solution was removed and blue formazan salt crystals were solubilized using 500uL anhydrous isopropanol with shaking for 20 minutes. […]
SMILES,outcome,AC50
c1cc2ccc3cccc4ccc(c1)c2c34,inactive,–
CCOCCOC(C)=O,inactive,–
Cc1cccc(C)c1N,inactive,–
Nc1ccc(-c2ccc(N)cc2)cc1,–,65.8 µM (active)
C[C@]12CCC(=O)C=C1CC[C@@H]1[C@@H]2CC[C@@]2(C)[C@H]1CC[C@]2(C)O,–,7.76 µM (active)
ClC1=C(Cl)[C@]2(Cl)[C@@H]3[C@H]4C[C@H]([C@@H]5O[C@H]45)[C@@H]3[C@@]1(Cl)C2(Cl)Cl,–,5.13 µM (active)
Cc1cc(O)ccc1Cl,inactive,–
C=CC(N)=O,inactive,–
Oc1ccc(Cl)cc1Cl,inactive,–
CCC(=O)O[C@H]1CC[C@H]2[C@@H]3CCC4=CC(=O)CC[C@]4(C)[C@H]3CC[C@]12C,–,30.7 µM (active)
CCSC(=O)N(CC)C1CCCCC1,inactive,–
O=C(NC(=O)c1c(F)cccc1F)Nc1cc(Cl)c(OC(F)(F)C(F)F)c(Cl)c1,inactive,–
CC1=C2C[C@H]3[C@@H](CC=C4C[C@@H](O)CC[C@@]43C)[C@@H]2CC[C@]12O[C@@H]1C[C@H](C)CN[C@H]1[C@H]2C,inactive,–
Cc1ccc(O)c(C)c1,inactive,–
NS(=O)(=O)C(F)(F)C(F)(F)C(F)(F)C(F)(F)C(F)(F)C(F)(F)C(F)(F)C(F)(F)F,inactive,–
CC#Cc1cc(C)nc(Nc2ccccc2)n1,inactive,–
Clc1ccc(C(c2ccccc2Cl)C(Cl)(Cl)Cl)cc1 (configuration not stated),inactive,–
